# Measured values taken from PubChem BioAssay AID624459 (National Center for Advancing Translational Sciences (NCATS), 2012).
# Active and inactive are the calls of the source. No rule for the calls is given here.
# Experiment: HTS Assay for Allosteric Antagonists of the Human D2 Dopamine Receptor: Hit Validation in Parental Cell Line
compound,measurement,value
NCCc1ccc(O)c(O)c1,outcome,inactive
